# Test results taken from PubChem BioAssay.
# Target: Calmodulin-1 (Homo sapiens) (UniProt P0DP23)
# Experiment: small molecules binding calmodulin-1 with EGTA – biochemical, small-molecule microarray, Cy5-labelled CALM1, profiling panel (AID 1111);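 note: labelled calmodulin applied in Tris saline Tween buffer holding calcium plus EGTA and DTT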
# Conditions: Cy5-CALM1 binding fluorescence, higher = more signal
row,Compound,composite z-score
1,Cc1ccc(S[C@]2(C(=O)NCC(F)(F)F)CC(=O)N(Cc3cc(C(F)(F)F)cc(C(F)(F)F)c3)[C@@H]2c2ccc(CO)cc2)cc1,-0.392
2,COCCOC(=O)N1C(=O)[C@@]2(c3ccccc31)[C@H](c1ccc(O)cc1)N1[C@H](c3ccccc3)[C@H](c3ccccc3)OC(=O)[C@H]1[C@@H]2C(=O)N1CCN(c2ncccn2)CC1,0.667
3,CCCCC(CC)C(O)C1C=CC2C(=O)N(c3ccccc3)C(=O)C2N1Nc1ccccc1F (stereo unspecified),0.0117
4,COC(=O)C/C=C/C[C@]1(O)C(=O)N(C)c2ccccc21,-1.34
5,COCCOC(=O)N1C(=O)[C@@]2(c3cc(C#CCCO)ccc31)[C@H](c1ccc(OCCO)cc1)N1[C@H](c3ccccc3)[C@H](c3ccccc3)OC(=O)[C@H]1[C@@H]2C(=O)Nc1nc2ccccc2s1,0.751
6,CC(C)c1ccc(NN2C(C(O)c3ccc(F)cc3)C=CC3C(=O)N(c4ccccc4)C(=O)C32)cc1 (stereo unspecified),1.24
7,O=C1[C@H]2C=C(I)[C@H](C[C@@H]2OCCOCCO)[C@@]12CO2,-0.315
8,COC(=O)[C@@]1(Cc2ccc(F)cc2)[C@H]2c3cc(C(=O)N4CCCC4)n(CCc4c[nH]c5ccccc45)c3C[C@H]2CN1C(=O)c1ccccc1,1.45
9,O=C1OCCC/C=C\[C@H]2OC34C=CCN(c5ccc6ccccc6c5)C(=O)[C@H]3N(CCO)C(=O)[C@@H]4C12 (stereo partly specified),0.0755
10,Cc1ccc(S[C@]2(C(=O)O)CC(=O)N(C3CCCCC3)[C@@H]2c2ccc(CO)cc2I)cc1,1.79
11,CCCCC(CC)C(O)C1C=CC2C(=O)N(C)C(=O)C2N1Nc1ccccc1 (stereo unspecified),1.29
